Data reported in PubChem BioAssay AID651704 (Broad Institute, 2012).
Where “and” joins values, the source holds several entries; their conditions need not be identical. Equal entries are not always repeated. Screen size: about 350,000 compounds; about 1,600 (0.46%) were called active.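 How the source made its calls: active means every replicate reaching a set inhibition limit, whatever the replicate mean (cut at about 25% in these data); inconclusive means mean inhibition reaches that limit but some replicates miss it; inactive means the rest.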 The list comes from a sample in which actives are over-represented; it also holds similar structures and randomly drawn compounds. Some compounds were tested as several samples or in several runs, with calls that do not always agree.

Target: Protein AF-9 (Homo sapiens) (UniProt P42568)
Sequence (P42568 whole entry, looked up): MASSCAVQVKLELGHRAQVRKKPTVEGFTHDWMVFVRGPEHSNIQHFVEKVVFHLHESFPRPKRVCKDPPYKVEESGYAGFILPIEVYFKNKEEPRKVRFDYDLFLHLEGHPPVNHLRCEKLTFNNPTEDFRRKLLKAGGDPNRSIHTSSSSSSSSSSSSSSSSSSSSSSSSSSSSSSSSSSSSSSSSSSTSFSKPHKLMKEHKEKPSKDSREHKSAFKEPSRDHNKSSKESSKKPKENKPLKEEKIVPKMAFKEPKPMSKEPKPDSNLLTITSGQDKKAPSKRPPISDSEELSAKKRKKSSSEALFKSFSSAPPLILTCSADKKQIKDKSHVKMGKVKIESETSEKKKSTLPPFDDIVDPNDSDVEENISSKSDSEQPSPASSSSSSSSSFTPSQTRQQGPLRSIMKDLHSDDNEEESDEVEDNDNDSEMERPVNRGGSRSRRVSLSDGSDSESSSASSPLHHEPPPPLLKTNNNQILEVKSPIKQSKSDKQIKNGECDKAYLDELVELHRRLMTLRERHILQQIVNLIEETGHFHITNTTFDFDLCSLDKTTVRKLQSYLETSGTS
Test: MLL-AF4/AF9 protein interaction blockers – biochemical, AlphaScreen, biotin-AF4 peptide, FLAG-AF9, single point, primary screen (AID 651704);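 further: 0% = plate neutral control median and 100% = total signal loss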
Conditions: biotin-AF4 peptide binding to FLAG-AF9, at 10 µM, stronger effect = higher value

inhibition, active:
Cc1cc2oc3ccc(NCCC4CCCN4C)cc3c(=O)c2cc1C (centres undefined) 27.8%, COc1ccc(NS(=O)(=O)c2cc3c(cc2C)N(C(C)=O)CCO3)cc1 52.8%, CCOc1cc(N2CCOCC2)c(OCC)cc1NC(=O)C1=NN(c2cccc(C)c2)C(=O)CC1 31.5%, Cc1cccc(OCC(O)CN2CCN(S(=O)(=O)c3ccc(C)cc3C)CC2)c1 (centres undefined) 35.7%, Cc1cc(N=Nc2ccc3ccccc3c2)ccc1O 35.1%, COc1ccc2c3c([nH]c2c1)[C@H](CO)N(Cc1cccc(F)c1)CC31CCN(CC2CC2)CC1 35.1%, CC(=O)Nc1cc(-c2ccc(N3CCN(C)CC3)cc2)cn2c(-c3ccc(F)cc3)cnc12 26.2%, Cc1c(C)n(Cc2ccc(Cl)cc2)c2ccc(C(=O)NCCCN3CCOCC3)cc12 26.6%, CCCNC(=O)N1CC2(CCN(Cc3ccc(F)cc3)CC2)c2c([nH]c3cc(OC)ccc23)[C@@H]1CO 29.6%, Cc1ccc(S(=O)(=O)N2C[C@H](O)COC[C@@H]3O[C@@H](CC(=O)NCC4CCCCC4)CC[C@H]32)cc1 27%, Cc1ccc(Nc2cc(C)nc3c(C)ccc([N+](=O)[O-])c23)cc1 33.4%, O=C(Nc1nnc(COc2ccccc2)s1)Nc1ccccc1F 36%, CC(=O)c1c(N2CCN(c3ccc(F)cc3)CC2)nc(=S)n(-c2ccccc2)c1C 26.4%, CN(C)c1ccc(Nc2c3c4c(cccc4n(C)c2=O)C(=O)c2ccccc2-3)cc1 64.1%, C#CCOCCOCCOCCNc1nc(N2CCN(C(=O)[C@H](CCCN=C(N)N)n3cc(C(N)[C@@H](C)CC)nn3)CC2)nc(N2CCN(C(=O)[C@H](CO)n3cc([C@@H](N)C(C)C)nn3)CC2)n1 (some centres undefined) 29.3%

inhibition, inactive:
CC(=O)Nc1cc(-c2ccc(N3CCN(C)CC3)cc2)cn2c(-c3cccc(C(=O)N(C)C)c3)cnc12 9.58%, O=[N+]([O-])c1ccccc1NCc1ccccc1Cl -5.33%, COc1ccc(C(=O)C2CCCN(Cc3cccn3-c3ccccn3)C2)c(C)c1 (centres undefined) 11.3%, O=S(=O)(c1ccccc1)N1[C@H](CO)[C@@H]2c3ccccc3NC[C@@H]21 -1.25%, CO[C@@H]1CN(C)C(=O)c2ccc(NS(C)(=O)=O)cc2OC[C@H](C)NC[C@H]1C -2.11%, COc1ccc2c3c(n(C)c2c1)[C@@H](CO)N(Cc1ccccc1F)CC31CCN(C(=O)C2CCOCC2)CC1 1.15%, COc1ccc2c3c(n(C)c2c1)[C@@H](CO)N(Cc1ccccc1)CC31CN(C(=O)C2CC2)C1 2.25%, COc1ccc2c3c([nH]c2c1)[C@H](CO)N(Cc1cccc(F)c1)CC31CCN(Cc2ccccn2)CC1 6.18%, COc1cccc(S(=O)(=O)Nc2ccc3c(c2)[C@H]2C[C@H](CC(=O)N4CCCCC4)O[C@@H](CO)[C@H]2O3)c1 0.52%, Cc1ccc2cc(C)c(N3CCN(c4ccc(F)cc4)CC3)nc2c1 -1.83%, Cc1cc(C)nc(N/N=C/c2c(CO)cnc(C)c2O)n1 -5.08%, CCN(CC(=O)Nc1ccc(NC(C)=O)cc1)C(=O)C1CC(=O)N(Cc2ccc(C)cc2)C1 (centres undefined) 9.28%, CCNC(=O)C[C@H]1CC[C@@H](NC(=O)C2CCOCC2)[C@@H](CO)O1 1.25%, COc1ccc2c3c(n(C)c2c1)[C@@H](CO)N(C(C)=O)CC31CCN(Cc2nccs2)CC1 3.54%, C[C@H](CO)N1C[C@H](C)[C@H](CN(C)C(=O)CCN(C)C)OCc2ccccc2-c2c(n(C)c3ccccc23)C1=O 2.11%, COc1ccc(OCC(=O)Nc2ccc(N3CCC(C)CC3)cc2)cc1 1.34%, CCCN1[C@@H]2c3ccc(-c4ccccc4)c(=O)n3C[C@@H]2[C@@H](CO)[C@@H]1C(=O)N(C)C -2.05%, C/C=C/c1ccccc1[C@@H]1[C@@H](C#N)N(C(=O)Cc2ccccn2)[C@H]1CO 0.68%, O=C(c1cccc(F)c1)N1CC[C@@H]2[C@H](CO)Nc3ccc(C#Cc4ccccc4)cc3[C@@H]21 -0.355%, C=CCOC(=O)[C@H]1[C@@H]2C(=O)O[C@@H](c3ccccc3)[C@@H](c3ccccc3)N2[C@@H](c2ccc(OCCOC(=O)[C@H]3C[C@H]4C(=O)NCC(=O)N4[C@H]3c3ccc(O)cc3)cc2)[C@]12C(=O)Nc1ccccc12 0.736%, O=C(Nc1c[nH]c(=O)[nH]c1=O)OCc1ccccc1 2.62%, O=C(C1CCCCC1)N1CC(=O)N2[C@H](CO)[C@@H](c3ccc(C#Cc4cccc(F)c4)cc3)[C@@H]2C1 -3.43%, CCOc1cc(N2CCOCC2)c(OCC)cc1NC(=O)COc1cccc(Cl)c1 3.04%, Cc1ccc2c(c1)C1CN(C)CCC1N2S(=O)(=O)c1cccc(F)c1 (centres undefined) 4.04%, COc1ccc(C(=O)COC(=O)c2ccc([N+](=O)[O-])s2)cc1OC -0.958%, Cc1ccc(NC(=O)c2ccco2)cc1 2.52%, CCCC(C)NC(=O)C1CCN(C(=O)C2CC(=O)N(c3ccc(C)cc3)C2)CC1 (centres undefined) -6.07%, CCC(=O)N1C[C@H](C)[C@H](OC)CN(C)C(=O)c2cc(NC(=O)Nc3cccc(F)c3)ccc2OC[C@@H]1C 2.75%, CC(=O)c1ccc(OCC(O)CN2CCN(S(=O)(=O)c3cccc(Br)c3)CC2)cc1 (centres undefined) 0.541%, COc1ccc2c3c([nH]c2c1)[C@H](CO)N(C(=O)c1ccncc1)CC31CCN(C(=O)c2ccncc2)CC1 3.61%, COc1cccc(C2c3[nH]c4ccccc4c3CCN2Cc2cccc(C)n2)c1 (centres undefined) 16.4%, Cc1ccccc1C(=O)Nc1ccccc1NC(=O)c1ccccc1C 0.679%, CC(C)CC#Cc1ccc([C@@H]2[C@@H](CO)N3C(=O)CN(C(=O)Nc4ccc(F)cc4)C[C@H]23)cc1 5.86%, CN(C)C(CNC(=O)c1ccc(OCc2cn3ccccc3n2)cc1)c1ccco1 (centres undefined) 0.31%, CC(=O)c1cccc(-c2cnc3c(NC=O)cc(-c4cccc(C(=O)N(C)C)c4)cn23)c1 -1.2%, O=C(C[C@@H]1CC[C@H](NC(=O)c2ccncc2)[C@@H](CO)O1)Nc1ccc(-c2ccccc2)cc1 -2.25%, Cn1cnc(S(=O)(=O)NC[C@@H]2CC[C@@H]3[C@@H](CN3Cc3nccs3)O2)c1 -5.79%, Cn1cnc(CCNC(=O)C[C@H]2CC[C@H]3[C@@H](COC[C@@H](O)CN3C(=O)Nc3ccc(C(F)(F)F)cc3)O2)c1 4.5%, O=C(Cc1cccnc1)N1CC(=O)N2[C@@H](CO)[C@@H](c3ccc(C#CC4CCCC4)cc3)[C@@H]2C1 0.34%, NC(=O)CSc1nnc(NC(=O)c2ccc3ccccc3c2)s1 -1.88%, O=C(C[C@H]1CC[C@H]2[C@@H](COC[C@H](O)CN2C(=O)Nc2ccc(Cl)cc2)O1)NCC1CC1 2.2%, CO[C@@H]1CN(C)C(=O)c2cc(NC(C)=O)ccc2OC[C@H](C)N(Cc2ccccn2)C[C@H]1C -0.12%, COc1ccc(CN(C)C[C@@H]2OCCCC[C@H](C)Oc3ccc(NS(=O)(=O)c4cccs4)cc3C(=O)N([C@H](C)CO)C[C@@H]2C)cc1 5.32%, COc1ccccc1NC(=O)N1CCCCN2[C@H](CO)[C@H](c3ccc(C#CC4CC4)cc3)[C@@H]2C1 6.56%, COc1ccc(NC(=O)Nc2ccc3c(c2)[C@H]2C[C@H](CC(=O)NC4CCCC4)O[C@@H](CO)[C@H]2O3)cc1 0.232%, COc1ccc2c3c([nH]c2c1)[C@@H](CO)N(Cc1cccc(F)c1)CC31CN(CC2CC2)C1 23.8%, COc1ccccc1NC(=O)Nc1nc(CC(=O)Nc2ccccc2F)cs1 0.499%, CN(C)C(=O)c1cccc(-c2cnc3c(NC=O)cc(-c4ccc(F)cc4)cn23)c1 3.38%, CN(C)C(=O)C[C@@H]1CC[C@@H](NC(=O)NC2CCCC2)[C@@H](CO)O1 -1.49%, Cc1ccc(N2CC(C(=O)NCCS(=O)(=O)N3CCN(c4ccccc4)CC3)CC2=O)cc1 (centres undefined) 0.43%, CN1C(=O)c2cc(NC(=O)c3ccno3)ccc2OC[C@H]2O[C@@H](CC(=O)NCC(F)(F)F)CC[C@@H]21 -0.947%, CNC(=O)CN1C(=O)NC(c2ccccc2)(c2ccccc2)C1=O 0.637%, O=C(CN1CCOCC1)N1CCCCN2[C@H](C1)[C@H](c1ccc(-c3ccccc3F)cc1)[C@@H]2CO -4.58%, CCCNC(=O)C[C@H]1C[C@H]2c3cc(NC(=O)NC4CCCCC4)ccc3O[C@H]2[C@H](CO)O1 5.96%, Cc1ccc(CN2CCN(c3ncccn3)CC2)c(C)c1 -1.37%, COc1ccc([N+](=O)[O-])cc1N(CC(=O)Nc1ccccc1C(=O)N1CCOCC1)S(C)(=O)=O 1.49%, COc1cccc(CNC(=O)CN2C(=O)NC(Cc3ccccc3)(c3ccccc3)C2=O)c1 (centres undefined) -3.3%, COc1ccc(N2CCN(S(=O)(=O)c3ccc4c(c3)N(C(C)=O)CCO4)CC2)cc1 1.85%

inhibition, 20.9% (inactive) and 27.4% (active):
Cc1ccc2c(c1)C1CN(C)CCC1N2S(=O)(=O)c1ccc(Oc2ccc([N+](=O)[O-])cc2)cc1 (centres undefined)
